# Compound: CN[C@@H]1C[C@H]2O[C@@](C)([C@@H]1OC)n1c3ccccc3c3c4c(c5c6ccccc6n2c5c31)C(=O)NC4 [staurosporine]
# Assay: log2 fold change of tryptic peptide abundance, ligand vs vehicle (limited proteolysis) (log2 ratio); higher = more trypsin-susceptible (destabilized)
# Conditions: ligand concentration: 20 uM; sample: mouse liver crude lysate; replicate design: treated separately
# Sequence of UniProt O55047 (O55047 whole entry): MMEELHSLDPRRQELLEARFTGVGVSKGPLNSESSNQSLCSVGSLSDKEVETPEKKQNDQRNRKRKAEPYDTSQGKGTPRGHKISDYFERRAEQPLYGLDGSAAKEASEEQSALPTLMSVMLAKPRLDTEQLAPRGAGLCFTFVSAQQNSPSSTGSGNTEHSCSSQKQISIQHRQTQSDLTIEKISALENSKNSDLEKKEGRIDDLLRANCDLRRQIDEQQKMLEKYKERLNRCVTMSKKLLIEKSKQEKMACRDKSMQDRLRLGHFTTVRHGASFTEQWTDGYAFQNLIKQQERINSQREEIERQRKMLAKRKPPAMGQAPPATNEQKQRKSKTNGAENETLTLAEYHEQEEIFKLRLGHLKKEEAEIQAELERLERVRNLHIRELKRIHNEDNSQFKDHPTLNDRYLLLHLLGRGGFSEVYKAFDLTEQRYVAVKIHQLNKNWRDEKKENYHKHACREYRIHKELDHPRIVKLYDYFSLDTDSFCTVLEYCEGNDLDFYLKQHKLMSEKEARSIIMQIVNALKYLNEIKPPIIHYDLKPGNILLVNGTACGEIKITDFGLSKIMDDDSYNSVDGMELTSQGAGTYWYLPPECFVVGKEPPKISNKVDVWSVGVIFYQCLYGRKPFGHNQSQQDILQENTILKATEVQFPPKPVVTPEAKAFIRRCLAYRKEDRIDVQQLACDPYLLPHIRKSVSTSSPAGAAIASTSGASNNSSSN
# Sequence of UniProt Q925I1 (Q925I1 whole entry): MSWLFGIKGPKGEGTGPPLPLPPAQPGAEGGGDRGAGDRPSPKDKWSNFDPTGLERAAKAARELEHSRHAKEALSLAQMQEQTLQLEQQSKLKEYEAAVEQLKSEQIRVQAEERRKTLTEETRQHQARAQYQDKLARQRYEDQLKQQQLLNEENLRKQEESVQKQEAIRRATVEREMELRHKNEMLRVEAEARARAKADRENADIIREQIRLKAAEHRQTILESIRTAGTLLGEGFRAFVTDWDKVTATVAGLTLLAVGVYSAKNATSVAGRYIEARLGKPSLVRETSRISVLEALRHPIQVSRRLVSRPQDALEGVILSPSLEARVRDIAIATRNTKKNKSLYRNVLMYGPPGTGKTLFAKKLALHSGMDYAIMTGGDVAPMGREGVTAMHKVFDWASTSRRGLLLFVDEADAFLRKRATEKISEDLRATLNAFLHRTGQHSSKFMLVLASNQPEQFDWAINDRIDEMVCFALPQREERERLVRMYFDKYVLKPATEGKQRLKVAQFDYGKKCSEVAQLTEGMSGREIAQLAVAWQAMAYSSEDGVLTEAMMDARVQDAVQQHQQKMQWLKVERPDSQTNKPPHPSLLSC
# Sequence of UniProt Q99J56 (Q99J56 whole entry): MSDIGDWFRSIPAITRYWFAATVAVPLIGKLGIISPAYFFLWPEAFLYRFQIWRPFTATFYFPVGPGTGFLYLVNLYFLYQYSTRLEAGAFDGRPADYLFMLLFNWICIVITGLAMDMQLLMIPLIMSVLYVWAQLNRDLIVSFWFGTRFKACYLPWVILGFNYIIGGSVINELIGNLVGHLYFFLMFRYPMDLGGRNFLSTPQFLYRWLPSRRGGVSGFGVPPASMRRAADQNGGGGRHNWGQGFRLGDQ
# Sequence of UniProt Q6P4S6 (Q6P4S6 whole entry): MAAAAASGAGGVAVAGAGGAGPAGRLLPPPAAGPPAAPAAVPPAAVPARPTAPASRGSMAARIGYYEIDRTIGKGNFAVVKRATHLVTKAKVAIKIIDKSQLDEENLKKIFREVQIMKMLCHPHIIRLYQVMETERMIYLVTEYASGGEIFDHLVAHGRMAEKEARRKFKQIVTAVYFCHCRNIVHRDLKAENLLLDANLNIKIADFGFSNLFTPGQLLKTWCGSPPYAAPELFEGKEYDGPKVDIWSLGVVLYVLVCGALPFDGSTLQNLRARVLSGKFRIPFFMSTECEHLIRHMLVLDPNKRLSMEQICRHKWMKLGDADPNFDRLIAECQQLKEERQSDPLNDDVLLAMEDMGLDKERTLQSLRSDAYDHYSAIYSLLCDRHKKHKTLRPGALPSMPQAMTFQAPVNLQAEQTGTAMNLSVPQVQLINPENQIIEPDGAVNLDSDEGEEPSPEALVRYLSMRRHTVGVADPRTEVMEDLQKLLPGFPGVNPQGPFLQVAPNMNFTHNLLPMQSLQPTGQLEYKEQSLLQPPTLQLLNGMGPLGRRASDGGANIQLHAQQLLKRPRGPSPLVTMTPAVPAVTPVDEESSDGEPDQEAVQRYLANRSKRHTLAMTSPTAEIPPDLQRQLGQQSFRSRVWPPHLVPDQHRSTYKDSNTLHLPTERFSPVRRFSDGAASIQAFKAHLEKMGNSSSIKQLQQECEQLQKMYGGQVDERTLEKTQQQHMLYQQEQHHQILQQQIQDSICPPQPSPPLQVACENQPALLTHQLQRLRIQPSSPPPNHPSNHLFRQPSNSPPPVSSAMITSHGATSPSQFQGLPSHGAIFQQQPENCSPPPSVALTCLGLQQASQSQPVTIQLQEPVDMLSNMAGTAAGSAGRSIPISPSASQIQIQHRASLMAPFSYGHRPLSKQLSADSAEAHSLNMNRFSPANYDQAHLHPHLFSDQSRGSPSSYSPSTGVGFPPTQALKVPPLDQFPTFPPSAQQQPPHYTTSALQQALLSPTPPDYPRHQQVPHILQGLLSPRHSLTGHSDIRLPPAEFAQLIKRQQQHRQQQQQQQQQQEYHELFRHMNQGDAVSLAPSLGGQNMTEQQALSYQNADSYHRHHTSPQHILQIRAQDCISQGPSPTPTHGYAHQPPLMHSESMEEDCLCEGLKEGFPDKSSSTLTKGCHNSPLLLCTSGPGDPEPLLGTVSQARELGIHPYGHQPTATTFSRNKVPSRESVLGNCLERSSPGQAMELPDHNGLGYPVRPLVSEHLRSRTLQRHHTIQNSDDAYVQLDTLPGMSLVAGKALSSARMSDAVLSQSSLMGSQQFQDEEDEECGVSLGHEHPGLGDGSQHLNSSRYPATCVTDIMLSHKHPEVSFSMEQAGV
# Sequence of UniProt Q8CAS9 (Q8CAS9 whole entry): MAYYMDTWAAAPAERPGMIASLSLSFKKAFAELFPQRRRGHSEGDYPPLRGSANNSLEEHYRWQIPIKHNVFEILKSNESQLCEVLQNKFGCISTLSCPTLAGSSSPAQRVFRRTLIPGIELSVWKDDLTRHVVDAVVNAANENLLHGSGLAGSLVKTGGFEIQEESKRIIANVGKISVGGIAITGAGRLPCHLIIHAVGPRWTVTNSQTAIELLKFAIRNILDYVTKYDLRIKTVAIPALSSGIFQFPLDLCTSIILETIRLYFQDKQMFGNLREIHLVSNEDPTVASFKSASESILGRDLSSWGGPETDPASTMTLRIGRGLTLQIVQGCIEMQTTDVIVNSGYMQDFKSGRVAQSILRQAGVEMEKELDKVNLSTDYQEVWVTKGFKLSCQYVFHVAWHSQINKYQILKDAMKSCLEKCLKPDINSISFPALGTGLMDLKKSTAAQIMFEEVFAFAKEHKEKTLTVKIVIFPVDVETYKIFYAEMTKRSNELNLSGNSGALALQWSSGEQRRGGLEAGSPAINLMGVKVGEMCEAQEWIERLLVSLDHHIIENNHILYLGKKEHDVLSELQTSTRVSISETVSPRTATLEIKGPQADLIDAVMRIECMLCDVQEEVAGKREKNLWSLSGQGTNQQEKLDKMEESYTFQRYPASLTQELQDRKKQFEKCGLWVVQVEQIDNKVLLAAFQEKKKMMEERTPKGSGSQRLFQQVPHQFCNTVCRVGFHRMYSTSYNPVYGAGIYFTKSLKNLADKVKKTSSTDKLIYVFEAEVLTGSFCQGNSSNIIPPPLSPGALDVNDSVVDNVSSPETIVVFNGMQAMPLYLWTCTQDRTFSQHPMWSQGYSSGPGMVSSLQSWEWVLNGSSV
# Sequence of UniProt Q91XF0 (Q91XF0 whole entry): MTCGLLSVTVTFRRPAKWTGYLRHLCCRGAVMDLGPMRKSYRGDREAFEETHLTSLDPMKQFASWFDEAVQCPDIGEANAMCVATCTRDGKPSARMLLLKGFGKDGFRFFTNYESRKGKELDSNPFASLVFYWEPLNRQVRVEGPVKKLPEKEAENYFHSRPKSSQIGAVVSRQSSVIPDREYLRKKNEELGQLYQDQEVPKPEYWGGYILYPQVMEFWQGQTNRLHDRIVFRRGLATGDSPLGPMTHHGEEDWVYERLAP
# Sequence of UniProt Q8BYC6 (Q8BYC6 whole entry): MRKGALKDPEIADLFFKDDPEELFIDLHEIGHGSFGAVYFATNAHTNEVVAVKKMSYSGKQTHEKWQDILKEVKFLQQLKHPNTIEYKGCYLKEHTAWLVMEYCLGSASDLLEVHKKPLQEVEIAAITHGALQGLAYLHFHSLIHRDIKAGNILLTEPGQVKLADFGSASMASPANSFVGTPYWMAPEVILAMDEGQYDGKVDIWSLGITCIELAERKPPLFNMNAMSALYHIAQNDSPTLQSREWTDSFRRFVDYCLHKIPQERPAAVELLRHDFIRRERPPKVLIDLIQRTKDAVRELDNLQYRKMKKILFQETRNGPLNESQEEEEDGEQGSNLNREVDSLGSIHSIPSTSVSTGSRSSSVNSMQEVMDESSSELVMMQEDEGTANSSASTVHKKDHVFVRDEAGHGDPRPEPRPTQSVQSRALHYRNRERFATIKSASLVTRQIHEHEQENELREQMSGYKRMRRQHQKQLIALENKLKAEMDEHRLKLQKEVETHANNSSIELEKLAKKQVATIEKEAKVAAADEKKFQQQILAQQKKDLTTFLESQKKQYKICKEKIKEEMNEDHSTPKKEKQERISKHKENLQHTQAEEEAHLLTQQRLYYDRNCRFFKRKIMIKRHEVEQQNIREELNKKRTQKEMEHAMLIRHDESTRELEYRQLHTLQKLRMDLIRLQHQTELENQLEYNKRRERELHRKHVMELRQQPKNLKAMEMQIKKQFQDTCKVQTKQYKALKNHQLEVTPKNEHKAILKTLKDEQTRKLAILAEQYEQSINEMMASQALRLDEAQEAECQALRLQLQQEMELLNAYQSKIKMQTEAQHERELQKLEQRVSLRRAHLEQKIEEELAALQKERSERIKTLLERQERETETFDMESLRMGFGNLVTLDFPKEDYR
row,Target,log2 fold change
1,"UniProt O55125 (peptide sequence: NNKEYLEFR, peptide start residue: 144)",0.432
2,"UniProt P58044 (peptide sequence: WWDNLNHLSPFVDHEK, peptide start residue: 208)",1.05
3,"UniProt Q80UW5 (peptide sequence: GAFGEVAVVR, peptide start residue: 80)",-1.9
4,"UniProt O54988 (peptide sequence: WSSNFKDFLR, peptide start residue: 261)",-3.04
5,"UniProt Q9WV55 (peptide sequence: KVAHSDKPGSTSAVSFR, peptide start residue: 205)",0.313
6,"UniProt P43883 (peptide sequence: DQYPYLR, peptide start residue: 38)",0.671
7,"UniProt P47809 (peptide sequence: ISPEQHWDFTAEDLK, peptide start residue: 87)",-0.533
8,"UniProt Q9R233 (peptide sequence: GKGHLLLAATPGLAGR, peptide start residue: 215)",-1.39
9,"UniProt P51881 (peptide sequence: KGTDIMYTGTLDCWRK, peptide start residue: 245)",0.454
10,"UniProt P12710 (peptide sequence: DIKGVSEIVHEGK, peptide start residue: 34)",0.719
11,"UniProt Q8CAS9 (peptide sequence: NILDYVTK, peptide start residue: 221)",0.389
12,"UniProt Q8CAQ8 (peptide sequence: ATEKQHIELALEK, peptide start residue: 423)",-1.29
13,"UniProt Q3UHJ0 (peptide sequence: DLKVENILLHDR, peptide start residue: 176)",-4.22
14,"UniProt P31938 (peptide sequence: VSHKPSGLVMAR, peptide start residue: 85)",-0.899
15,"UniProt Q91XF0 (peptide sequence: SSQIGAVVSR, peptide start residue: 164)",1.44
16,"UniProt O09110 (peptide sequence: TFITIGDR, peptide start residue: 48)",-0.503
17,"UniProt P26443 (peptide sequence: HYSEAAADREDDPNFFK, peptide start residue: 52)",0.262
18,"UniProt Q9JLB2 (peptide sequence: DRFASAVPHTTR, peptide start residue: 505)",0.704
19,"UniProt Q6PDN3 (peptide sequence: VSDVYDIEER, peptide start residue: 1482)",-1.2

row,Target,log2 fold change
1,"UniProt Q9R0T8 (peptide sequence: DIKPGNIMR, peptide start residue: 135)",-1.44
2,"UniProt Q9QZ05 (peptide sequence: DLKPVNIFLDSDDHVK, peptide start residue: 846)",-1.48
3,"UniProt Q923T9 (peptide sequence: GAILTTMLVSR, peptide start residue: 302)",-0.876
4,"UniProt Q99KG5 (peptide sequence: VLYYMEK, peptide start residue: 347)",-0.236
5,"UniProt Q9CYH2 (peptide sequence: LGVWYNSFR, peptide start residue: 145)",-2.12
6,"UniProt Q925I1 (peptide sequence: LGKPSLVR, peptide start residue: 278)",0.434
7,"UniProt Q8K0D0 (peptide sequence: SKLTENLVALK, peptide start residue: 140)",-2.51
8,"UniProt P13516 (peptide sequence: TVPLHLEEDIRPEMK, peptide start residue: 33)",0.245
9,"UniProt Q62445 (peptide sequence: RFECPECSKR, peptide start residue: 704)",-1
10,"UniProt P14576 (peptide sequence: SAIDLEEMASGLNKRK, peptide start residue: 58)",0.95
11,"UniProt O55047 (peptide sequence: YLLLHLLGR, peptide start residue: 408)",-1.75
12,"UniProt Q99J56 (peptide sequence: GGVSGFGVPPASMR, peptide start residue: 215)",0.327
13,"UniProt Q8VEB1 (peptide sequence: DLKPENILLDDYGHIR, peptide start residue: 311)",-0.743
14,"UniProt P51174 (peptide sequence: SPAHGISLFLVENGMKGFIK, peptide start residue: 225)",0.439
15,"UniProt Q6P4S6 (peptide sequence: LIAECQQLKEER, peptide start residue: 329)",-1.43
16,"UniProt Q61037 (peptide sequence: DFVPYITK, peptide start residue: 907)",-0.612
17,"UniProt Q8BYC6 (peptide sequence: VLIDLIQR, peptide start residue: 285)",-1.67
18,"UniProt Q60772 (peptide sequence: LGNPEIAR, peptide start residue: 47)",0.494
19,"UniProt O89112 (peptide sequence: AFPNPYADYNK, peptide start residue: 5)",0.594

# Reference: the supplement of paper PMC12819154, “High-throughput peptide-centric local stability assay extends protein–ligand identification to membrane proteins, tissues and bacteria” (Nature Structural & Molecular Biology, 2025)
